PLAP act: human PLAP activation. P05187. actives 1.2% (n = 96,000). purified PLAP enzyme, luminescent substrate read-out; active compounds read high. activation fold at 20 µM; in the data active = activation fold above about 2
sEH inhibitor: inhibitors of human soluble epoxide hydrolase; P34913; recombinant human sEH enzymatic activity assay; inhibition, % at 2 µM; actives 0.34% (n = 91,000); in the data active = inhibition above about 80%
Target sequence (P34913 whole entry, looked up): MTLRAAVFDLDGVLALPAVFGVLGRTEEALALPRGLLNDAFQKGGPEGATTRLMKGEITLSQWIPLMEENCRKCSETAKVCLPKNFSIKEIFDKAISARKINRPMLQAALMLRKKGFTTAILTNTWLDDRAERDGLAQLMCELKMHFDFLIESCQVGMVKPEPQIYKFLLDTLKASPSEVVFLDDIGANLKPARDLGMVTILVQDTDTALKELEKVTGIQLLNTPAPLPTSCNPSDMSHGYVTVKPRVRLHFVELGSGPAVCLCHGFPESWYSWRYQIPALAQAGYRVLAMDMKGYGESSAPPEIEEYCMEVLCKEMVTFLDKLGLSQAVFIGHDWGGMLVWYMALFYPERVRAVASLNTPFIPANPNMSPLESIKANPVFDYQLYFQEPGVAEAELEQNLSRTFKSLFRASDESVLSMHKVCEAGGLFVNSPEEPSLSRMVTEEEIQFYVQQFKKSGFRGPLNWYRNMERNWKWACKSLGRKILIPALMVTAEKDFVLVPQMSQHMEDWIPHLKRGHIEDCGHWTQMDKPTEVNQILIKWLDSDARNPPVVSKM
sEH act: soluble epoxide hydrolase (human) activation; AID 717; activation, % at 2 µM; actives 0.04% (n = 91,000); purified human sEH enzymatic activity, activator screen; P34913; in the data active = activation above about 37%
LYP act: increases human PTPN22 phosphatase activity | recombinant LYP, DiFMUP fluorescence; 0 = plate median, 100 = signal doubled | Q9Y2R2 | actives 0.11% (n = 96,000) | activation, % at 2 µM | AID 697;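 active = activation at 2 µM above a set limit, the mean plus 5 SD, cut at about 37% in these data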
EphB4 antag: antagonists of human EphB4-ephrin-B2 interaction. P54760. inhibition, % at 7 µM. EphB4 LBD / TNYL-RAW-Alexa532 peptide, fluorescence polarization. actives 0.15% (n = 97,000);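 active = inhibition above the screen-wide mean inhibition plus 3 SD, cut at about 15% in these data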;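 also: 0% = DMSO wells and 100% = excess unlabeled TNYL-RAW peptide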
PTPN22 inh 2: LYP (human) phosphatase inhibition. Q9Y2R2. recombinant LYP catalytic domain, DiFMUP fluorescence. inhibition, % at 2 µM. actives 0.21% (n = 96,000). AID 640;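 active = inhibition at 2 µM at or above a set limit, the screen mean plus 3 SD, cut at about 24% in these data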;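 also: 0% = DMSO with enzyme and 100% = enzyme fully blocked by orthovanadate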
* marks the source's active call; other numbers are inactive results; . = not tested or not shown. This is a sample that favours compounds with a hit; in the whole collection about 1.6% have one here.

SMILES	PLAP act	sEH inhibitor	sEH act	LYP act	EphB4 antag	PTPN22 inh 2
Cn1cnnc1SCC(=O)N1N=C2/C(=C/c3ccco3)CCCC2C1c1ccco1 (stereo unspecified)	1.3	2	-4	15	-5	-12
Cc1cc(C)c2c(n1)nn1c(NCCCn3ccnc3)cc(C)nc21	2.5*	.	.	.	.	.
COc1ccccc1NC(=S)NC(=O)C(C)(C)C	1.1	8	-5	13	-6	-9
Cc1nc2c(C(=O)N3CCN(C)CC3)cnn2c(C)c1Cc1ccc(Cl)cc1	2.1*	3	-1	5	4	-7
C/C(N)=C(/C#N)C(=O)CSc1nnnn1-c1ccc(C)cc1C	1.6	.	.	-12	6	10
Nc1nc(SCC(=O)N2N=C3/C(=C/c4ccco4)CCCC3C2c2ccco2)n[nH]1 (stereo unspecified)	2.1*	-17	15	5	1	-3
CC12CCC(c3c(C(=O)O)nn(-c4ccccc4)c31)C2(C)C (stereo unspecified)	1.1	-15	12	1	10	-3
CN(C)c1nccc(Nc2ccccc2)c1C#N	1	7	-4	5	16*	-4
O=C(CSc1nnc(Cn2c(=O)sc3ccccc32)n1-c1ccccc1)Nc1nccs1	1.3	.	.	.	.	.
CCO/N=C(\C)c1c(O)c(CC)c(-c2ccccc2)n(-c2ccccc2)c1=O	.	8	-6	7	-7	-6
COc1cc(C(=O)Oc2ccccc2/C=N/NC(=O)c2ccc(C)cc2)cc(OC)c1OC	1	-15	18	5	10	-2
Nc1nc(SCC(=O)C23CC4CC(CC(C4)C2)C3)n[nH]1	2.1*	15	-14	-2	5	-2
C[C@H](N)c1nnc(SCC(=O)c2ccc(Cl)cc2)o1	2.9*	-9	9	-6	-1	9
O=C(Nc1ccc2c(c1)OCCO2)NC12CC3CC(CC(C3)C1)C2	1.2	97*	-97	5	-4	-11
COc1ccc(Cl)cc1Nc1nc(C)cc(=O)[nH]1	0.9	-3	7	-4	4	-1
O=C(CSc1nnc(CCc2nc3ccccc3[nH]2)n1-c1ccccc1)NCc1ccccc1	.	5	-7	-3	-1	2
O=C(/C=C/c1ccccc1)NC(=S)NNC(=O)c1cccnc1	1.7	1	-2	-6	7	9
CCOc1cc(CNCCSc2nnnn2C)cc(Br)c1OCc1ccccc1	2*	-8	11	-9	6	9
COc1ccc(Cn2nnnc2C(c2ccccc2)N2CCN(C3CCCC3)CC2)cc1 (stereo unspecified)	2*	.	.	.	.	.
O=C(NC12CC3CC(CC(C3)C1)C2)N1CCC(O)(c2ccc3c(c2)OCO3)CC1	1	88*	-88	-2	-7	0
CN(c1ccc(C(=O)N2CCCCC2)cc1)S(=O)(=O)c1ccccc1	1	-4	8	4	-4	-4
CCOc1ccc(C(=O)CSc2nnc3ccccn23)cc1	0.9	-7	9	2	0	-1
CCC(Oc1ccccc1)C(=O)N1CC(C)CC(C)C1 (stereo unspecified)	1.3	-5	9	0	1	-1
CN1CCn2c1nc(N1CCOCC1)nc2=O	1	6	-6	-33	-2	31*
Cc1c(NC(=O)Cn2ccc([N+](=O)[O-])n2)c(=O)n(-c2ccccc2)n1C	0.9	5	-2	5	-8	-1
SMILES	PLAP act	sEH inhibitor	sEH act	LYP act	EphB4 antag	PTPN22 inh 2
COc1cc(C(c2c(C)[nH][nH]c2=O)c2c(C)[nH][nH]c2=O)ccc1OS(=O)(=O)c1ccc(C)cc1	2.9*	12	-11	-7	0	9
Brc1ccc(OCc2nc(-c3ccccn3)n[nH]2)cc1	2.2*	1	-2	-11	0	13
CCOc1ccc(-c2nc(CSc3nncs3)cs2)cc1OC	1.2	-3	5	-7	-3	6
COc1ccc(N2CC(O)=C(c3nc(C)cs3)C2=N)cc1	2*	.	.	-5	8	2
C=CCSc1nnc(-c2ccccc2N=Cc2c(C)[nH]n(-c3ccccc3)c2=O)c(=O)[nH]1	2.2*	-6	6	-2	5	2
O=C(Nc1cccc2ccccc12)c1ccc(OC(=S)N2CCOCC2)cc1	1	88*	-88	-2	-3	7
